A short description of assay [1]: Primary qHTS for inhibitors of SARS-S pseudo-typed particle cell entry (AID 1479145). Further: nearly all actives have a fitted effect of over 45% in size. On activity change, negative = inhibition: on the % scale 0 is the no-effect control and ±100 the full control effect. To be noted: outcome: dose series up to 57.1 µM unless noted.
Assay [2] in a line: Primary qHTS for Huh7 cytotoxicity: counterscreen for inhibitors of MERS-S pseudotyped particle cell entry (AID 1479147). The settings on record: outcome: dose series up to 57.1 µM unless noted. (qHTS replaces the single test concentration by a dilution series.)
Assay [3] can be described thus: Primary qHTS for inhibitors of MERS-S pseudo-typed particle cell entry (AID 1479149). Further: nearly all actives have a fitted effect of over 60% in size. On activity change, negative = inhibition: on the % scale 0 is the no-effect control and ±100 the full control effect. The settings on record: outcome: dose series up to 57.1 µM unless noted.
Assay [4] in a line: Primary qHTS for Vero E6 cytotoxicity: counterscreen for inhibitors of SARS-S pseudo-typed particle cell entry (AID 1479150). To be noted: outcome: dose series up to 57.1 µM unless noted.
Assay [5] can be described thus: Cytotoxicity counterscreen for inhibitors of SARS-CoV-2 cell entry (AID 1645845). Further: nearly all actives have a fitted effect of over 50% in size. To be noted: outcome: dose series up to 57.1 µM unless noted. Put shortly: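 48 h compound treatment (after 1 h preincubation), HEK293-ACE2 cells, 37 C/5% CO2; ATP luminescence endpoint; normalized to cell wells and media blanks.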
Assay [6] can be described thus: Primary qHTS to identify inhibitors of SARS-CoV-2 cell entry (AID 1645846). Further: nearly all actives have a fitted effect of over 45% in size. To be noted: SARS-CoV-2 pseudovirus cell entry assay, luminescence; activity change, negative = inhibition: at 57.1 µM (top of the series) unless noted. Put shortly: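 Data are normalized to wells receiving SARS-CoV-2-S pseudoparticles and those given bald particles. Entry signal was luciferase luminescence in stable hACE2 Expi293F cells, 48 hr post-infection, after 1 hr compound pretreatment.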

Assay [7] has as its target Nuclear receptor subfamily 1 group I member 3 (Homo sapiens) (UniProt Q14994). Nature of the assay: Primary qHTS for antagonist of constitutive androstane receptor (CAR) against the NCATS DSHEA and TCM libraries (AID 1794836; active means well fitted curve in the direction sought with a large enough effect; an effect the other way counts as inactive or inconclusive;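 further: HepG2 cells stably expressing hCAR with CYP2B6 luciferase reporter stimulated by CITCO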). Put shortly: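 Antagonist mode: CAR reporter luminescence (ONE-Glo) in HepG2-CYP2B6-hCAR cells stimulated with 48 uM CITCO (final) over 24 h at 37 C, compounds titrated; viability read first by CellTiter-Fluor fluorescence.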

A short description of assay [8]: KB-8-5-11 P-gp reporter qHTS against the NCATS DSHEA and TCM libraries (AID 1919977; active means well fitted curve in the direction sought with a large enough effect; an effect the other way counts as inactive or inconclusive; further: 0% is about no effect). Put shortly:
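Cells were seeded, allowed ~4 h to attach, dosed by pin tool (substance titrations), incubated ~72 h at 37C, then lysed with CellTiter-Glo for 30 min at room temperature before luminescence reading.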

The target in assay [9] is Glutathione peroxidase 1 (Homo sapiens) (UniProt P07203). As to the kind of experiment: Primary qHTS Assay for Inhibitors of Recombinant Selenoprotein Glutathione Peroxidase 1 (GPX1) (AID 1845191; active means well fitted curve in the direction sought with a large enough effect; an effect the other way counts as inactive or inconclusive; further: nearly all actives have a fitted effect of over 65% in size). Put shortly:
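10 nM GPX1 + cpd, 30 min RT; start w/ 1 mM GSH, 0.5 mM cumene hydroperoxide, 0.5 mM NADPH, 100 nM GR, 0.01% BSA; buffer 50 mM Tris-HCl pH 7.5, 2 mM EDTA, 150 mM NaCl; Fl 340/450, 0 & 15 min.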

Where “and” joins values, the source holds several entries; their conditions need not be identical. Identical values can stand only once. Records with an inconclusive call do not appear. Calls of active or inactive are those of the source. Unless noted, the call rests on the fitted dose curve. Numbered stars: 1 amine (or outer) side, 2 acyl side, 3 side chain; on linkers, the order of the positions; unused ones are H or OH. Bridge positions count the residues as written; N and C are the ends. Square brackets hold non-standard residues; d marks the D form. Peptide text beside a SMILES is read from it. * marks the point of attachment. X6 = NC1=N[C@@H](O)C[C@H]([C@H](N[*:1])C(=O)[*:2])N1; ΔAla(Z-3-ureido) = NC(=O)N/C=C(\N)C(=O)O; β3hOrn = NCCC[C@H](N)CC(=O)*; Dap = NC[C@H](N)C(=O)O

Here are results for 21 molecules from PubChem BioAssay (NCATS).

Chain of Glutathione peroxidase 1 (Homo sapiens) (P07203 whole entry, looked up): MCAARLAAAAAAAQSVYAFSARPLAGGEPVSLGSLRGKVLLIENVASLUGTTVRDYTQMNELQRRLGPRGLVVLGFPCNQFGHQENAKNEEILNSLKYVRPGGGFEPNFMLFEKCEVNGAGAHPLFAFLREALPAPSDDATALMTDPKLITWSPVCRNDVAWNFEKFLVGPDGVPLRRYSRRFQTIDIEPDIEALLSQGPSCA
Chain of Nuclear receptor subfamily 1 group I member 3 (Homo sapiens) (Q14994 whole entry, looked up): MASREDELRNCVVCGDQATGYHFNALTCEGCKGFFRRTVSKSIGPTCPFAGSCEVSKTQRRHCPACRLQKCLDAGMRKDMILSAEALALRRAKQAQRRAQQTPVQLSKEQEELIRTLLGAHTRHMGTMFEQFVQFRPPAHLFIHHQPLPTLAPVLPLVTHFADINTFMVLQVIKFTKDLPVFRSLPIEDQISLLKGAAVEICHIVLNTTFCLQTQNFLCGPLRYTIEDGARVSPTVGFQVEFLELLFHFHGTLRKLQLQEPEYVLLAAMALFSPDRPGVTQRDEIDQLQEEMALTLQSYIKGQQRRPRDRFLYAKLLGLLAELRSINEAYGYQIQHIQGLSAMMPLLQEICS

For the molecule `N[C@H](Cc1ccccc1)C(=O)O`, the Potency entry in assay [1], in [2], in assay [3], in assay [4] and in [5] was “inactive” in each case. The activity change, negative = inhibition in [6] was -27.4% [at 27.1 µM].

On to `Cn1cc(OCC(O)CNC(C)(C)C)c2ccccc2c1=O` (stereo not drawn), for which the Potency entry in assay [1], in assay [2], in [3], in assay [4] and in [5] was “inactive” each time. Moreover, the activity change, negative = inhibition in assay [6] is -17.6%.

For the molecule `O=C(OC1C(OC(=O)c2cccnc2)C(OC(=O)c2cccnc2)C(OC(=O)c2cccnc2)C(OC(=O)c2cccnc2)C1OC(=O)c1cccnc1)c1cccnc1` (stereo not drawn), the Potency result in [1], in assay [2], in assay [3], in assay [4] and in [5] was “inactive” in each case. Also, in assay [6], the activity change, negative = inhibition was -19.4% [at 19 µM].

As for `CC/C=C\C/C=C\C/C=C\C/C=C\C/C=C\C/C=C\CCC(=O)O`, the Potency entry in assay [1], in [2], in assay [3], in assay [4], in assay [5] and in assay [7] was “inactive” throughout. Moreover, the Potency entry in assay [8] was “inactive”. In [6], the activity change, negative = inhibition is 3.74%.

Turning to `CCC[C@@H]1CC(=O)N([C@@H](CC)C(N)=O)C1`, the Potency entry in assay [1], in assay [2], in [3], in assay [4], in [5] and in assay [9] was “inactive” in each case. For the same molecule, the activity change, negative = inhibition in assay [6] is -22.5%.

As to `CC1CC2C3CCC4=CC(=O)C=CC4(C)C3(F)C(O)CC2(C)C1(O)C(=O)COC(=O)c1cccc(S(=O)(=O)O)c1` (stereo not drawn), the Potency result in assay [1], in assay [2], in assay [3], in assay [4] and in assay [5] was “inactive” each time. Also, in [6], the activity change, negative = inhibition is 4.79%.

Regarding `C[C@H](CCC(=O)O)[C@H]1CC[C@H]2[C@@H]3CC[C@@H]4C[C@H](O)CC[C@]4(C)[C@@H]3C[C@H](O)[C@]12C`, the Potency result in assay [1], in assay [2], in assay [3], in assay [4], in assay [5] and in assay [6] was “inactive” in each case.

With `CC1(C)C2CC[C@]3(C)C(C(=O)C=C4[C@@H]5C[C@@](C)(C(=O)O)CC[C@]5(C)CC[C@]43C)[C@@]2(C)CC[C@@H]1O` (stereo partly drawn), the Potency entry in assay [1], in assay [2], in [3], in assay [4] and in assay [5] was “inactive” in each case. For the same molecule, in assay [6], the activity change, negative = inhibition is -28.8%.

As for `CO[C@H]1C[C@@H]2CC[C@@H](C)[C@@](O)(O2)C(=O)C(=O)N2CCCC[C@H]2C(=O)O[C@H]([C@H](C)C[C@@H]2CC[C@@H](OC(=O)C(C)(CO)CO)[C@H](OC)C2)CC(=O)[C@H](C)/C=C(\C)[C@@H](O)[C@@H](OC)C(=O)[C@H](C)C[C@H](C)/C=C/C=C/C=C/1C`, the Potency result in assay [1], in assay [2], in [3], in [4] and in assay [5] was “inactive” throughout. The activity change, negative = inhibition in assay [6] is -29.8% [at 27.1 µM].

On to `CCCCCCCCCCCCCC(=O)OCC(COP(=O)([O-])OCC[N+](C)(C)C)OC(=O)CCCCCCCCCCCCC` (stereo not drawn), for which the Potency result in [1], in assay [2], in assay [3], in assay [4] and in assay [5] was “inactive” each time. Besides, the activity change, negative = inhibition in assay [6] is -12.7%.

Regarding `C=C1/C(=C/C=C2\CCC[C@]3(C)[C@@H]([C@H](C)CCCC(C)(C)O)CC[C@@H]23)C[C@@H](O)[C@@H](OCCCO)[C@@H]1O`, the Potency result in assay [1], in [2], in [3], in [4] and in assay [5] was “inactive” in each case. The activity change, negative = inhibition in [6] was -12.1%.

In the case of `CO[C@H]1O[C@@H]2O[C@@]3(C)CC[C@H]4[C@H](C)CC[C@@H]([C@@H]1C)[C@@]24OO3`, the Potency result in assay [1], in assay [2], in assay [3], in [4] and in [5] was “inactive” throughout. The activity change, negative = inhibition in assay [6] is -7.86%.

For `CC(=O)Nc1c(I)c(C(=O)O)c(I)c(N(C)C(C)=O)c1I`, the Potency entry in assay [1], in [2], in [3], in assay [4] and in assay [5] was “inactive” in each case. Also, in [6], the activity change, negative = inhibition is -20.3%.

For the molecule `O=C(CCc1ccc(O)cc1)c1c(O)cc(O)cc1O[C@@H]1O[C@H](CO)[C@@H](O)[C@H](O)[C@H]1O`, the Potency result in [1], in assay [2], in [3], in assay [4] and in [5] was “inactive” each time. The activity change, negative = inhibition in assay [6] was 0.14% and -17.3%.

On to `O=C(O)c1ccc(NC(=O)[C@H](Cc2ccc(O)cc2)NC(=O)c2ccccc2)cc1`, for which the Potency result in [1], in assay [2], in assay [3], in [4] and in assay [5] was “inactive” in each case. The activity change, negative = inhibition in [6] was -10.6%.

Consider `CCCCOc1ccc(C[N+]2(C)C3CCC2CC(OC(=O)[C@H](CO)c2ccccc2)C3)cc1` (stereo partly drawn), for which the Potency result in assay [1], in [2], in assay [3], in assay [4], in assay [5] and in assay [9] was “inactive” each time. Also, the activity change, negative = inhibition in assay [6] is -21.1%.

Consider `CC(=O)OC1CC2CCC1(C)C2(C)C` (stereo not drawn), for which the Potency entry in assay [1], in [2], in assay [3], in assay [4], in assay [5] and in [7] was “inactive” in each case. Also, in [8], the Potency entry is “inactive”. Further, the activity change, negative = inhibition in assay [6] was -37.9%.

`NCCC[C@H](N)CC(=O)N[C@H]1CNC(=O)[C@H]([C@H]2C[C@H](O)N=C(N)N2)NC(=O)/C(=C/NC(N)=O)NC(=O)[C@H](CO)NC(=O)[C@H](CO)NC1=O` (β3hOrn-[Dap]SS[ΔAla(Z-3-ureido)][X6]; lactam 1-C): the Potency entry in assay [1], in assay [2], in [3], in assay [4], in [5] and in assay [6] was “inactive” throughout.

For `CCCCCCCCCCCCCCCCCC(=O)OCC(C)O` (stereo not drawn), the Potency entry in assay [1], in assay [2], in [3], in assay [4] and in assay [5] was “inactive” each time. For the same molecule, the activity change, negative = inhibition in assay [6] is -21% [at 114 µM].

On to `OCC(O)COc1ccc(Cl)cc1` (stereo not drawn), for which the Potency entry in assay [1], in assay [2], in [3], in assay [4] and in [5] was “inactive” throughout. In addition, the activity change, negative = inhibition in [6] is -23.5% [at 171 µM].

With `CC[N+]1(C)C2CC(OC(=O)[C@H](CO)c3ccccc3)CC1[C@@H]1O[C@H]21` (stereo partly drawn), the Potency entry in assay [1], in assay [2], in [3], in [4], in assay [5] and in [9] was “inactive” in each case. Also, the activity change, negative = inhibition in assay [6] is -33.5%.
